SNCA viab count – cell viability loss counter-screen; HEK-293-SNCA-luc viability, GF-AFC fluorescence, 24 h; Potency, µM (titrated, usually from 57.1 µM), for the others: top-dose activity change, negative = cytotoxicity, hits mostly cytotoxic; 150,000 compounds, 0.12% hits; AID 1671193;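 also: potency is read from the fitted curve at half-maximal effect; 0% = DMSO-treated cells and -100% = medium-only wells without cells; nearly all actives have a fitted effect of over 30% in size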
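Cytotoxicity counterscreen: after 24 h compound treatment of genome-edited SNCA-luciferase HEK-293 cells, live-cell protease substrate GF-AFC read by fluorescence after 30 min; activity scaled between DMSO (0%) and medium-only (-100%), curves Hill-fitted.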
Luciferase inh – inhibitors of firefly (Photinus pyralis) luciferase; 76,000 compounds, 2.5% hits; purified P. pyralis luciferase, luminescence, biochemical; P08659; Potency, µM (highest dose often 115 µM), usual class: inhibitors; AID 1347043; also: potency is read from the fitted curve at half-maximal effect; nearly all actives have a fitted effect of over 65% in size
Target sequence (P08659 whole entry, looked up): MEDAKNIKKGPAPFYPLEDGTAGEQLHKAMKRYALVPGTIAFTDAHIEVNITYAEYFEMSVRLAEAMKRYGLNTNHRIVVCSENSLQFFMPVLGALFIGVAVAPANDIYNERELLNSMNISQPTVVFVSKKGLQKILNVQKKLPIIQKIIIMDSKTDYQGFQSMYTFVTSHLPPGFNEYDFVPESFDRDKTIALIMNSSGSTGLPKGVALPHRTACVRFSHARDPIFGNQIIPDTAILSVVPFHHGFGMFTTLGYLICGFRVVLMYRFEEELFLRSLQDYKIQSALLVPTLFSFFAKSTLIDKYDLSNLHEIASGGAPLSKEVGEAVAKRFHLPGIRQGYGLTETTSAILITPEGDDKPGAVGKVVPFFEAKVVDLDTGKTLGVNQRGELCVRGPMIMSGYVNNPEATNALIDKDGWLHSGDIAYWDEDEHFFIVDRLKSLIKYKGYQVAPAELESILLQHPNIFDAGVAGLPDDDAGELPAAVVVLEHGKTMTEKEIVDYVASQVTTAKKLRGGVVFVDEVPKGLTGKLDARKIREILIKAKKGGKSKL
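Cell-free enzyme assay, 10nM P. pyralis luciferase, luciferin and ATP each at 10uM. Inhibition profiled over a 6-point titration, read as luminescence.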
NIH3T3 tox – cytotoxic compounds in NIH 3T3 cells; 94,000 compounds, 4.3% hits; Potency, µM (titrated, usually from 96.7 µM), inactives show top-dose activity change, negative = cytotoxicity, usual class: inhibitors; NIH 3T3 viability, CellTiter-Glo ATP luminescence, 48-72 h; AID 1345082; also: potency is read from the fitted curve at half-maximal effect; nearly all actives have a fitted effect of over 55% in size
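Luminescent ATP readout (CellTiter-Glo, 10 min RT) after 48 or 72 hr compound exposure of NIH 3T3 cells seeded at 400 cells/well in 1536-well format; quantitative HTS.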
IP6K1 inh – inhibitors of human IP6K1. Q92551. activity change, % (series mostly up to about 58 µM). 140,000 compounds, 0.81% hits. IP6K1 kinase, ADP-Glo luminescence, 2 h; active compounds read low; in the data active = activity change below about -25%
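ADP-Glo luminescence measures ADP made by human IP6K1 during a 2 h RT reaction with ATP/IP6 (mix at 1.3 mM/130 uM); top library doses 57.5 and 19.1 uM final.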
HEK293 tox – cytotoxic compounds in HEK 293 cells | HEK 293 viability, ATP luminescence (CellTiter-Glo), 48-72 h | Potency, µM (doses to about 115 µM), without a hit: top-dose activity change, negative = cytotoxicity, usual class: inhibitors | 94,000 compounds, 6.6% hits | AID 1345083; also: potency is read from the fitted curve at half-maximal effect; nearly all actives have a fitted effect of over 60% in size
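HEK 293 cells at 250 cells/well were exposed to compounds by pintool transfer for 48 or 72 hr at 37 degree Celsius, 5% CO2. Viability was read as ATP-coupled luminescence with CellTiter-Glo after 10 min at room temperature.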
SNCA expr inh – reduces expression of the alpha-synuclein gene | HEK-293 SNCA-luciferase knock-in, luminescence, 24 h | Potency, µM (series often up to 57.2 µM), inactives show at the highest dose activity change, negative = inhibition, actives largely listed as inhibitors | 140,000 compounds, 0.17% hits | AID 1671194;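 also: potency is read from the fitted curve at half-maximal effect; plate controls were DMSO cells for no effect and cell-free wells for full effect; nearly all actives have a fitted effect of over 45% in size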
Starred values were filed as active, the others as inactive; i = inactive; ? = inconclusive; · = no result shown; ! = not confirmed by another sample; [ ] = dose if it differs, or a comment. Most compounds without a hit are left out; they make up all but 7.3% or so of the library. Unless noted, calls follow the shape of the dose curve; as a rule, active = well fitted curve in the direction sought with a large enough effect; inconclusive = small, poorly fitted or top-dose-only effect, or another doubt; inactive = no such curve, though single readings can be large; an effect the other way counts as inactive or inconclusive. Unless noted, % is scaled to controls: 0 for no effect and ±100 for the full control effect.

SMILES | SNCA viab count | Luciferase inh | NIH3T3 tox | IP6K1 inh | HEK293 tox | SNCA expr inh
COc1ncccc1-c1cccc(COc2ccc3c(cnn3CC[S+](C)(=O)[O-])c2)c1 | -17.8%[87.6 µM] | 15.8µM* | ? | -5.5 | 28.2µM* | 27.1%[87.6 µM]
N#Cc1ccc(CN2CCCC3(CC(c4cccc(C(F)(F)F)c4)=NO3)C2)cc1 (configuration not stated) | -0.1% | i | ? | 0.0 | ? | 4.4%
O=C(c1ccc(F)cc1Cl)N1CCC(Cc2nc(-c3ccc(F)cc3)no2)CC1 | -19.5% | i | ? | 3.5 | 31.6µM* | ?
COc1ccc2ccc(OCc3nc(C(=O)N(C)Cc4cc(C)no4)co3)cc2c1 | ? | i | ? | 3.8 | ? | ?
O=C(Nc1ccc(C(F)(F)F)cc1)N1CCCC(Cn2c(C3CC3)nc3cccnc32)C1 (configuration not stated) | -11.0% | i | 31.6µM* | 6.1 | 39.8µM* | -13.3%
O=C(NCCc1ccccn1)C1c2ccccc2C(=O)N(Cc2ccccc2)C12CCCC2 (configuration not stated) | -20.1% | i | -21.5% | 2.6 | -27.9% | 5.3%
CC(C)(C)c1cc(C[C@H]2CNCC[C@H]2CC(=O)Nc2ccccc2)no1 | -5.1%[87.6 µM] | i | 112µM* | -2.8 | ? | -31.5%[87.6 µM]
Fc1ccccc1CN1CCNc2cnc(Nc3ccccc3)cc2C1 | -25.5%[87.6 µM] | i | ? | -3.5 | 100µM* | ?
Cc1onc(-c2cnn(C)c2NCc2ccc(C#N)cc2)c1C(=O)Nc1ccccc1 | 5.3%[87.6 µM] | i | ? | 10.8 | ? | 1.4%[87.6 µM]
O=S(=O)(c1ccccc1)c1nc(-c2ccccc2F)oc1N1CCOCC1 | -22.6% | · | · | -22.5 | · | -22.6%
CCOc1ccc(C(=O)N2CCC(Cc3nc(-c4ccc(OC)cc4)no3)CC2)cc1OCC | -9.9% | i | ? | 11.5 | 39.8µM* | ?
COc1ccc(NC(=O)c2cc(C(C)(C)C)nc3c2cnn3C)cc1 | -9.1%[87.6 µM] | · | ? | 1.5 | 63.1µM* | -3.0%[87.6 µM]
CC1=C[C@@H](CN2CCN(c3ncccn3)CC2)[C@H](C(C)C)C[C@H]1Cc1nnc(-c2ccccc2F)o1 | ? | i | 39.8µM* | 7.1 | 31.6µM* | ?
Cc1ccc(-c2cc(C(=O)NCc3cccc(Cl)c3)nn3cnnc23)cc1 | -21.0% | · | -5.0% | 0.3 | -6.6% | -21.1%
COc1ccc(CN2C(=O)[C@@H]3C[C@@H](CN3Cc3ccccc3C)Oc3ccccc32)cc1 | ? | i | ? | 8.6 | 70.8µM* | ?
O=C1[C@H]2CC[C@H](CN(Cc3ccc(-n4ccnc4)cc3)C2)N1CC1CCC1 | -11.0% | i | 39.8µM* | 2.8 | ? | 0.0%
Cc1ccc(NC(=O)c2cc3c(N4CCSCC4)nc(C)cn3n2)cc1 | -1.1% | i | ? | 7.3 | ? | -18.9%
COCCn1c(=O)c(C(=O)NCc2cccc(C(F)(F)F)c2)nc2cccnc21 | 13.5% | · | ? | 16.5 | -26.6% | 34.2%
COc1ccc(C(=O)N2CCC3(CC2)C(=NC2CCCCC2)NC(=O)N3c2cccc(OC)c2)cc1 | 4.3% | · | 28.2µM* | -9.9 | 1.6% | 5.4%
COc1ccc(C2Cn3nnc(-c4nc(-c5ccccc5C)no4)c3CO2)cc1 (configuration not stated) | 6.8% | i | ? | -21.2 | -29.3% | 8.1%
COC(=O)[C@@H]1Cc2c([nH]c3ccccc23)[C@H]2C[C@@H](N3CCOCC3)C[C@@H](c3ccc(F)cc3)N21 | 1.2% | i | ? | -14.3 | ? | 16.3%
c1ccc(-c2ccc(CN[C@H]3CO[C@H]4[C@@H]3OC[C@@H]4n3cc(CC4CCCCC4)nn3)cc2)cc1 | -19.6% | i | ? | -0.1 | ? | 10.3%
CN1C(=O)COC[C@@H]1[C@H](O)c1ccc(NC(=O)c2ccc(C(F)(F)F)cc2)cc1 | 1.0%[87.6 µM] | ? | ? | 9.0 | ? | ?
O=C(NCc1ccc(F)cc1)c1nc(-c2ccc(Cl)cc2Cl)c2cnccn12 | -9.0% | · | ? | 11.6 | ? | ?
